# About 310 (2.8%) of roughly 11,000 compounds were called active. No stated cut-off is given here; in the data, active means activity change below about -85%; inactive means the rest. What follows is part of a selection rich in actives, with near analogues and random picks from the rest.
# Tested on: intestinal alkaline phosphatase [Mus musculus]
# Assay: activators of mouse IAP, confirmation, biochemical, luminescence, single concentration (AID 434970)
# Details: purified mouse IAP, CDP-Star luminescence, 30 min, at 10 µM; activation factor: measured here: IAP activation factor, stronger effect = higher value; activity change, negative = activation: stronger effect = lower value
Compound,activation factor,"activity change, negative = activation"
O=c1[nH]c2ccc(S(=O)(=O)Nc3ccc(-c4nnc5n4CCCCC5)cc3)cc2o1,0.87,13% (inactive)
COc1cc2c(c(OC)c1OC)C(c1ccccc1C)CC(=O)O2 (stereo unspecified),1.07,-6.55% (inactive)
C[C@@H]1CN([C@@H](C)CO)C(=O)c2cc(NC(=O)Nc3ccccc3)ccc2O[C@H]1CN(C)C(=O)Nc1cccc2ccccc12,1.8,-79.6% (inactive)
COc1cc(OC)cc(C(=O)Nc2c(F)cccc2F)c1,1.02,-1.9% (inactive)
S=C(NCCC(c1ccccc1)c1ccccc1)Nc1cccc(Cl)c1,3.74,-274% (active)
CN1CCN(c2ccc(Cl)cc2NC(=O)c2ccc(S(=O)(=O)N3CCCCCC3)cc2)CC1,0.982,1.75% (inactive)
COc1ccc(OC)c(NC(=O)C2C3CCC(C3=C(C)C)C2C(=O)O)c1 (stereo unspecified),0.891,10.9% (inactive)
COc1ccccc1C(=O)N1CCN=C1SC,0.943,5.75% (inactive)
Cc1nn(C)cc1CNC(=O)Nc1ccc(Cl)cc1,1.32,-31.6% (inactive)
O=C(Cn1nnc(-c2ccc(Cl)cc2)n1)NC1CC2CCC1C2 (stereo unspecified),1.15,-15.3% (inactive)
CSc1cccc(NC(=O)Nc2nc3c(C)cccc3s2)c1,1.45,-45% (inactive)
OCCCN1c2ccccc2Nc2nnc(-c3ccccc3)cc21,3.08,-208% (active)
Fc1ccc(OCc2nn3cnnc3s2)cc1,0.923,7.75% (inactive)
Cc1ccc(NC(=O)C2CCCNC2=O)nc1 (stereo unspecified),0.929,7.05% (inactive)
COc1ccc(NC(=O)N(C)C[C@H]2Oc3ccc(NC(=O)Nc4ccc(C(F)(F)F)cc4)cc3C(=O)N([C@H](C)CO)C[C@@H]2C)cc1,1.75,-75.5% (inactive)
CCCCNS(=O)(=O)CCNCCc1ccccc1,1.1,-10.1% (inactive)
COc1ccc(N2CCN(S(=O)(=O)/C=C/c3ccccc3)CC2)cc1,1.07,-7.05% (inactive)
Cc1ccc(C)c(N(C)C(=O)c2coc(=O)c3ccccc23)c1,0.967,3.3% (inactive)
CCOC(=O)c1ccc(NC(=O)CSc2nnc(C3CCCCC3)n2C)cc1,0.933,6.7% (inactive)
Cc1ccc(NC(=O)N/C=C/c2ccc(Cl)cc2)cc1,1.09,-9.1% (inactive)
COc1cccc(NC(=O)CN(c2cccc(C(F)(F)F)c2)S(C)(=O)=O)c1,1.12,-12.2% (inactive)
O=C(Nc1cccc(S(=O)(=O)N2CCCCC2)c1)Nc1ccc(Cl)cc1Cl,4.41,-341% (active)
S=C(Nc1cccc(Cl)c1)NC1CC2CCCC(C1)N2C1CCCC1 (stereo unspecified),1.44,-44.3% (inactive)
CSCC[C@H](NC(=O)C1CCN(S(=O)(=O)c2ccc(C)cc2C)CC1)c1nc2ccccc2[nH]1,2.02,-102% (active)

Compound,activation factor,"activity change, negative = activation"
CC[C@@H]1C(c2cccc(C)c2)=NN(c2ccccc2)[C@H]1C(=O)N1CCOC1=O,1.14,-14.2% (inactive)
COc1ccc(OC)c(S(=O)(=O)n2ccnc2C)c1,0.998,0.15% (inactive)
O=C(Nc1cccnc1)Nc1cc(Cl)cc(Cl)c1,1.69,-68.7% (inactive)
CCN(CC)CCCNC(=O)C1c2cc(OC)c(OC)cc2C(=O)N(C)C1c1cccs1 (stereo unspecified),1.04,-4.25% (inactive)
N#C/C(=C/c1ccco1)C(N)=S,0.434,56.5% (inactive)
NC(=O)CSc1nnc(-c2cccnc2)n1CCc1ccccc1,0.957,4.35% (inactive)
Cc1noc(C)c1S(=O)(=O)N(C)C[C@H]1Oc2ccc(NC(=O)NC3CCCCC3)cc2C(=O)N([C@H](C)CO)C[C@@H]1C,1.82,-81.5% (inactive)
COc1ccc(NC(=O)NC[C@@H]2CC[C@@H](Cc3ccc(-c4ccccc4)cc3)O2)cc1,2.82,-182% (active)
Brc1ccc(-c2cnc(-c3cccs3)o2)cc1,0.944,5.65% (inactive)
CCOC(=O)c1sc(NC(=O)Nc2ccccc2Cl)cc1C,1.89,-89.1% (inactive)
Cc1onc(-c2ccccc2)c1C(=O)Nc1nc2c(s1)C(=O)CC(C)(C)C2,0.877,12.2% (inactive)
CCOP(=O)(OCC)C(NC(=O)Nc1ccc(Cl)cc1)c1ccccc1 (stereo unspecified),1.56,-56.5% (inactive)
C#CCOCCOCCOCCNc1nc(N2CCN(C(=O)CCCCCCCCCCNC(=O)Cn3cc(C[C@@H](C)O)nn3)CC2)nc(N2CCN(C(=O)CCCCCCCCCCNC(=O)[C@H](CCCCN)n3cc(C[C@@H](C)CC)nn3)CC2)n1,2.76,-176% (active)
COc1ccc(/C=N/NC(=O)c2cc(-c3ccccc3OC)nc3ccccc23)cc1COC(C)=O,0.929,7.05% (inactive)
O=c1ccc(NS(=O)(=O)c2ccc(Cl)cc2)cn1Cc1ccc(Cl)c(Cl)c1,0.948,5.2% (inactive)
O=C(Nc1ccc2c(c1)OCCO2)C1CCN(S(=O)(=O)c2cccc3nsnc23)CC1,0.988,1.25% (inactive)
O=C(Nc1cccc(C(F)(F)F)c1)Nc1ccc(N2CCCC2)c(S(=O)(=O)Nc2ccccc2Cl)c1,1.67,-66.9% (inactive)
COc1cc(-c2noc(CCC(N)=O)n2)cc(OC)c1OC,0.884,11.6% (inactive)
Cc1cccc(NC(=O)NCC2CCN(c3ccc(S(=O)(=O)N4CCOCC4)cc3)CC2)c1,2.56,-156% (active)
C#CCOCCOCCOCCNc1nc(N2CCN(C(=O)CCCCCCCCCCNC(=O)[C@H]([C@@H](C)CC)n3cc(CCCCN=C(N)N)nn3)CC2)nc(N2CCN(C(=O)CCCCCCCCCCNC(=O)[C@H](CO)n3cc(CCCSC)nn3)CC2)n1,15.4,-1440% (active)
C#CCOCCOCCOCCNc1nc(N2CCN(C(=O)CCCCCCCCCCNC(=O)[C@H](CCCCN)n3cc(CCCC(=O)O)nn3)CC2)nc(N2CCN(C(=O)CCCCCCCCCCNC(=O)[C@H](CCCN=C(N)N)n3cc(C[C@@H](C)CC)nn3)CC2)n1,2.67,-167% (active)
Cc1ccc(S(=O)(=O)N(C)C[C@@H]2Oc3ccc(NC(=O)Nc4cccc5ccccc45)cc3C(=O)N([C@H](C)CO)C[C@H]2C)cc1,2.13,-113% (active)
CC(C)c1ccc(NC(=O)NC(C)c2ccc3c(c2)OCO3)cc1 (stereo unspecified),3.31,-231% (active)
Cc1cc(NC(=O)c2ccc(C)s2)n(-c2ccccc2)n1,1.01,-0.8% (inactive)
